# Assay outcomes: PubChem, Johns Hopkins Ion Channel Center
# Rows were chosen to be rich in hits. Some 1.6% of all compounds tested hit in one or more screens of this group.
# KCNQ2 enhance: potentiators of rat KCNQ2 potassium channel. Potassium voltage-gated channel subfamily KQT member 2 (Rattus norvegicus), O88943. CHO-K1 KCNQ2, FluxOR thallium flux fluorescence; hits give high values. B-score at 10 µM. hit rate 0.54% among 310,000. AID 2239, 2010;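 active = fluorescence ratio B-score at least 3 SD of library B-scores, with initial fluorescence B-score within 3 of them, cut at about 5.3 in these data; same plate scores as AID 2156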;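 also: B-score of peak minus minimum over baseline fluorescence ratio after K+ and Tl+ stimulus; positive B-score means potentiation of KCNQ2 with more thallium influx and brighter signal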
# Target sequence (O88943 whole entry, looked up): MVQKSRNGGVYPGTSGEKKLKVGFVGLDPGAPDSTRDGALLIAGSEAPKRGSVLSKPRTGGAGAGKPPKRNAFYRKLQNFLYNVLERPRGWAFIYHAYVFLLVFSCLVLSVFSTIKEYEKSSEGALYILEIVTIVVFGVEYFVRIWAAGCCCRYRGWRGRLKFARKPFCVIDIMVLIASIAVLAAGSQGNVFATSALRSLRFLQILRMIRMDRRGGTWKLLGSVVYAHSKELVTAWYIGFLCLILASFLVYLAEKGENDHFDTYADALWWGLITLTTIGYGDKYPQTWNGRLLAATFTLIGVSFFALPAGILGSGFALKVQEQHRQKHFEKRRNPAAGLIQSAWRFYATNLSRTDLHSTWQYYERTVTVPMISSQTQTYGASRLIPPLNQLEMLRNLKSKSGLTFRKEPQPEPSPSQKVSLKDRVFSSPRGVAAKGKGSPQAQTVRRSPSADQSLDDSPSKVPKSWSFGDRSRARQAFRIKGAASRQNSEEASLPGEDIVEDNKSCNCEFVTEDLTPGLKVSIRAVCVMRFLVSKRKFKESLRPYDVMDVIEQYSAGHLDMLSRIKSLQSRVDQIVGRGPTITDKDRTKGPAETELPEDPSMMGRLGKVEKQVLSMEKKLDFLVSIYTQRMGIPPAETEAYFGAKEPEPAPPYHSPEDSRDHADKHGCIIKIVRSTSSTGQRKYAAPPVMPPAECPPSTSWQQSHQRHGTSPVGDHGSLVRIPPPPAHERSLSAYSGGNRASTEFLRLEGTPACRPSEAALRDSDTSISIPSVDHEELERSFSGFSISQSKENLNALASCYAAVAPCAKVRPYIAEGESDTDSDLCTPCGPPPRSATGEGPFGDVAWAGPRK
# KCNQ2 block: rat KCNQ2 potassium channel inhibitors, primary screen, cell-based, CHO-K1, FluxOR thallium flux, B-score. Potassium voltage-gated channel subfamily KQT member 2 (Rattus norvegicus), O88943. B-score at 10 µM. 20 min; hits give low values. hit rate 1.1% among 310,000;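 active = fluorescence ratio B-score at most minus 3 library SDs, with starting brightness B-score within 2 library SDs, cut at about -5.5 in these data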
# KCNQ2 inh conf: rat KCNQ2 potassium channel inhibitors, confirmation, cell-based, thallium flux; hit rate 57% among 1,000; KCNQ2-expressing cells, inhibition; hits give low values; activity change, negative = inhibition, % at 10 µM; shares compounds with KCNQ2 block;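 also: 0% = vehicle wells and values are ratio percent relative to vehicle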
# KCNQ1 spec: human KCNQ1 channel inhibition, counter-screen for KCNQ2 inhibitor project, cell-based, FluxOR thallium flux | hit rate 15% among 1,000 | shares compounds with KCNQ2 block | KCNQ1-expressing cells, FluxOR thallium flux fluorescence; hits give low values | activity change, negative = inhibition, % at 10 µM;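 active = activity change at least 3 SD of negative controls below their mean in both duplicate wells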;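 also: CHO cells stably transfected with KCNQ1 and depolarized by potassium stimulus; peak minus minimum fluorescence over baseline after thallium addition; 0% = vehicle negative control and -100% = blank without thallium stimulus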
# CHO parental ctr: thallium flux change in parental CHO cells, counter-screen for KCNQ2 inhibitor project. shares compounds with KCNQ2 block. hits give low values. activity change, % at 10 µM. hit rate 14% among 1,000. AID 493029, 2011;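 also: 0% = vehicle negative controls with stimulus buffer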
# KCNQ2 patch conf: rat KCNQ2 channel inhibitors, confirmation, cell-based, automated patch clamp, single concentration; shares compounds with KCNQ2 block; KCNQ2-expressing cells, automated patch clamp current; calls only at 10 µM; hit rate 49% among 550; AID 588531, 2011
# The depositor's hits bear a star; i = inactive; . = not tested or not shown; + = active, no number. Unless noted, no rule for the calls is given here.
SMILES,KCNQ2 enhance,KCNQ2 block,KCNQ2 inh conf,KCNQ1 spec,CHO parental ctr,others
CC1CCCN(C(=O)c2nn(C)c3c2CSc2ccccc2-3)C1 (centres undefined),.,i,.,.,.,
O=C(COc1cccc(Cl)c1)Nc1ccc2c(c1)CCC2,0.05,i,.,.,.,
Cc1ccc(C(CCN(Cc2ccccc2)C(=O)c2ccco2)c2ccco2)cc1 (centres undefined),-8,-8*,-27%*,i,i,KCNQ2 patch conf=i
COC(=O)C(Cc1ccccc1)NCC(=O)Nc1cccc(Cl)c1C (centres undefined),-8.2,-8.2*,-36%*,i,i,KCNQ2 patch conf=+
CSc1cccc(CN2CCCC(CO)(Cc3cccc(Cl)c3)C2)c1 (centres undefined),-7,-7*,i,i,i,
Cc1ccc(C(=O)NCC(c2ccco2)N2CCOCC2)cc1 (centres undefined),1.6,i,.,.,.,
CN(CC(=O)Nc1ccccc1Oc1ccccc1)Cc1ccccc1F,.,i,.,.,.,
N#C/C(=C\c1cccnc1)C(=O)Nc1cccc2ccccc12,-6.7,-6.7*,i,i,i,
O=C(NNc1ccc([N+](=O)[O-])cc1)C1CC2CCCC(C1)C2=O (centres undefined),0.7,i,.,.,.,
N#Cc1nc(COc2ccccc2)oc1N1CCC(Cc2ccccc2)CC1,-11,-11*,-30%*,i,i,KCNQ2 patch conf=i
CC(OC(=O)c1cccc(-n2cnnn2)c1)C(=O)Nc1ccc(N(C)C)cc1 (centres undefined),.,i,.,.,.,
COc1ccc(C(=O)CC(Nc2ccc([N+](=O)[O-])cc2)c2ccc(Cl)cc2)cc1 (centres undefined),-8.1,-8.1*,i,i,i,
CN(C(=O)/C=C/c1ccc2c(c1)OCO2)c1ccccc1,-6.6,-6.6*,-23%*,i,i,KCNQ2 patch conf=i
O=S(=O)(c1cc(Cl)c(Cl)cc1Cl)N1CCN2CCCC2C1 (centres undefined),0.47,i,.,.,.,
COc1ccccc1CC(=O)NC1CCCc2ccccc21 (centres undefined),-7.1,-7.1*,-24%*,i,i,KCNQ2 patch conf=+
CC(=O)NC1(C(F)(F)F)N=C(c2ccccc2)NC1=O (centres undefined),.,i,.,.,.,
CCn1c(CNS(=O)(=O)c2ccc(Br)cc2)n[nH]c1=S,.,i,.,.,.,
CC(C)c1ccc(C(=O)N/N=C/c2cccc(Cl)c2Cl)cc1,-9.5,-9.5*,i,i,i,
O=C(Oc1ccc(Br)cc1C(=S)N1CCOCC1)c1ccccc1,.,i,.,.,.,
Cc1ccc(O)c(O)c1,.,i,.,.,.,
COc1ccccc1CCNC(=O)c1ccc2nc[nH]c2c1,.,i,.,.,.,
COc1ccc(S(=O)(=O)N(CC(=O)NC2CC2)Cc2ccccc2)cc1,0.2,i,.,.,.,
O=C(N=C1SC2CS(=O)(=O)CC2N1Cc1ccccc1Cl)C1CC1 (centres undefined),.,i,.,.,.,
[N-]=[N+]=NC[C@H](c1ccccc1)N1CCN(Cc2ccccc2)CCC1=O,.,i,.,.,.,
COc1cccc(CSc2nc3sc(C)c(C)c3c(=O)n2Cc2ccco2)c1,-8.8,-8.8*,-28%*,i,i,KCNQ2 patch conf=i
SMILES,KCNQ2 enhance,KCNQ2 block,KCNQ2 inh conf,KCNQ1 spec,CHO parental ctr,others
COc1ccc(-n2c(-c3ccc(Cl)cc3)c[n+]3c2CCc2ccccc2-3)cc1,.,i,.,.,.,
CCOc1ccc(C(=O)Nc2cccc(C(=O)O)c2)cc1Cl,1.1,i,.,.,.,
CCN(CC)CCNCc1cc(Cl)c(OCC(=O)Nc2ccccc2)c(OC)c1,0.64,i,.,.,.,
O=C(CN1C(=O)C(c2ccccc2)Oc2cccnc21)NCc1ccccc1F (centres undefined),-6.8,-6.8*,-22%*,i,i,KCNQ2 patch conf=+
O=C(/C=C/c1cccc(F)c1)N(c1ccccn1)C1CCCCC1,.,i,.,.,.,
O=c1[nH]c(-c2ccccc2)nnc1-c1ccccc1,.,i,.,.,.,
CN(Cc1c(C(=O)N2CCc3ccccc3C2)nc2ccc(Cl)cn12)C(C1CC1)C1CC1,-7.9,-7.9*,-24%*,i,i,KCNQ2 patch conf=+
Cc1c(N=Cc2cccs2)c(=O)n(-c2ccccc2)n1C,.,i,.,.,.,
COCCN(C(=O)Cc1cccs1)C(C(=O)NCc1ccc(OC)cc1)c1ccc(C(C)C)cc1 (centres undefined),-8.6,-8.6*,-35%*,i,i,KCNQ2 patch conf=+
OC(COCc1ccccc1)CN1CCc2ccccc2C1 (centres undefined),0.04,i,.,.,.,
O=C(Nc1nc(-c2ccccc2)cs1)C1CCCCN1S(=O)(=O)c1ccc(Cl)cc1 (centres undefined),-8.9,-8.9*,i,i,i,
Cc1ccccc1NC(=O)c1sc(Cl)nc1-c1ccccc1,-8.7,-8.7*,i,i,i,
Cc1ccc(S(=O)(=O)N2CCCC2C(=O)NCc2ccccc2F)cc1 (centres undefined),.,i,.,.,.,
Cc1ccc(C(OCC(O)CN2CCCCC2CO)c2ccccc2)cc1 (centres undefined),0.03,i,.,.,.,
O=C(CSCc1ccccc1)NNc1c(F)c(F)cc(F)c1F,.,i,.,.,.,
Cc1ccccc1NC(=O)c1c2c(nc3ccccc13)CCC2,-6.9,-6.9*,i,i,i,
Cc1ccc(S(=O)(=O)N2CCN(C(=O)c3ccccc3Cc3ccccc3)CC2)c(C)c1,.,i,.,.,.,
COCCN(Cc1ccccc1)C(=O)c1cc(-c2ccc(OC)c(OC)c2)nc2ccccc12,-8.9,-8.9*,-30%*,i,i,KCNQ2 patch conf=+
CCC1=NN(C(=O)Cc2ccc(OC)c(OC)c2)C(O)(C(F)(F)F)C1 (centres undefined),0.69,i,.,.,.,
COc1ccc(/C=C(/C(=O)c2cccs2)N2C=CC=CC2=C(C#N)C#N)cc1,-7.9,-7.9*,-42%*,i,i,KCNQ2 patch conf=i
CCC/C(=N\NC(=O)C1CC1)c1ccc(Br)cc1,0.37,i,.,.,.,
COc1ccc(-n2c(CCc3ccccc3)nnc2SCC(=O)NCc2ccccc2)cc1,.,i,.,.,.,
Cc1cccc(-c2nc(CN3CCCC(C(=O)NC4CCC(C)CC4)C3)c(C)o2)c1 (centres undefined),-9.6,-9.6*,-26%*,i,i,KCNQ2 patch conf=+
COc1ccc2nc(NC(=O)CSCC(=O)Nc3cc(C)on3)sc2c1,.,i,.,.,.,
COc1ccc(CNC(=O)C2CCN(c3nc(-c4ccccc4)nc4c3CCC4)CC2)cc1,.,i,.,.,.,
SMILES,KCNQ2 enhance,KCNQ2 block,KCNQ2 inh conf,KCNQ1 spec,CHO parental ctr,others
COc1ccc(C(C(=O)NC2CCCC2)N(C(=O)c2snc(-c3ccc(F)cc3)c2N)c2ccc(F)cc2)cc1 (centres undefined),.,i,.,.,.,
CCOC(=O)C1CCCCN1Cc1ccc(-c2ccccc2)cc1 (centres undefined),.,i,.,.,.,
O=C(NCCCO)C(=O)NCc1ccccn1,.,i,.,.,.,
O=C(O)c1cc(Nc2cc(Cl)c3nonc3c2[N+](=O)[O-])ccc1O,0.02,i,.,.,.,
NCCOc1ccc(C23CC4CC(CC(C4)C2)C3)cc1,.,i,.,.,.,
Cc1nc2scc(-c3ccccc3)c2c(=O)n1N,0.36,i,.,.,.,
